Experimental data taken from PubChem BioAssay (NCATS).
Results filed as inconclusive are left out. Entries that show only a call come without a potency. Calls of active or inactive are those of the source. Calls come from the whole dose curve; as a rule, active = well fitted curve in the direction sought with a large enough effect; inconclusive = small, poorly fitted or top-dose-only effect, or another doubt; inactive = no such curve, though single readings can be large; an effect the other way counts as inactive or inconclusive.

Key:
[1] = Quantitative High-Throughput drug screen in 47 multiple myeloma cell lines against the NCATS MIPE library collection: KMS12PE_JCRB cell viability assay (AID 1918972); note: nearly all actives have a fitted effect of over 30% in size; note: potency is the fitted concentration of half-maximal effect
How it was run: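 Viability readout: CellTiter-Glo luminescence following 5 min room-temperature incubation with reagent. Prior exposure: 48 h, 37C, humidified 5% CO2, 500 cells per well.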

[2] = Quantitative High-Throughput drug screen in 47 multiple myeloma cell lines against the NCATS MIPE library collection: KMS20_JCRB cell viability assay (AID 1918973); note: nearly all actives have a fitted effect of over 45% in size; note: potency is the fitted concentration of half-maximal effect
How it was run: (§1)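 Myeloma cells (500 per well) were exposed to MIPE 4.0 compounds by pin transfer and incubated 48 hours at 37C, 5% CO2. Viability was read as ATP by CellTiter-Glo luminescence, normalised to DMSO (100%) and media-only (0%) wells.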

[3] = Quantitative High-Throughput drug screen in 47 multiple myeloma cell lines against the NCATS MIPE library collection: KMS26_JCRB cell viability assay (AID 1918975); note: nearly all actives have a fitted effect of over 45% in size
How it was run: (§2)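 Luminescent ATP measurement with CellTiter-Glo gives viability, scaled between DMSO-only wells (100%) and media-only wells (0%). Cells, 500 per well, faced library compounds for 48 hours at 37C.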

[4] = Quantitative High-Throughput drug screen in 47 multiple myeloma cell lines against the NCATS MIPE library collection: NCIH929_DSMZ cell viability assay (AID 1918978); note: nearly all actives have a fitted effect of over 35% in size; note: potency is the fitted concentration of half-maximal effect
How it was run: (§3)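 Cells were exposed to library compounds for 48 hours, after which ATP was measured by CellTiter-Glo. Signal was taken as median relative luminescence units.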

[5] = Quantitative High-Throughput drug screen in 47 multiple myeloma cell lines against the NCATS MIPE library collection: MM1S_ATCC cell viability assay (AID 1918980); note: nearly all actives have a fitted effect of over 45% in size; note: potency is the fitted concentration of half-maximal effect
How it was run: as §3

[6] = Quantitative High-Throughput drug screen in 47 multiple myeloma cell lines against the NCATS MIPE library collection: KMS12BM_JCRB cell viability assay (AID 1918971); note: nearly all actives have a fitted effect of over 35% in size
How it was run: as §2

[7] = Quantitative High-Throughput drug screen in 47 multiple myeloma cell lines against the NCATS MIPE library collection: MOLP8_DSMZ cell viability assay (AID 1918977); note: nearly all actives have a fitted effect of over 45% in size
How it was run: as §3

[8] = Quantitative High-Throughput drug screen in 47 multiple myeloma cell lines against the NCATS MIPE library collection: KMS21BM_JCRB cell viability assay (AID 1918974); settings: ATP luminescence, 48 h; viability: at 45.8 µM (top of the series) unless noted; note: potency is the fitted concentration of half-maximal effect
How it was run: as §1

[9] = Quantitative High-Throughput drug screen in 47 multiple myeloma cell lines against the NCATS MIPE library collection: MMM1_PLB cell viability assay (AID 1918976); note: potency is the fitted concentration of half-maximal effect; nearly all actives have a fitted effect of over 35% in size
How it was run: as §3

[10] = Quantitative High-Throughput drug screen in 47 multiple myeloma cell lines against the NCATS MIPE library collection: OCIMY1_PLB cell viability assay (AID 1918979); note: nearly all actives have a fitted effect of over 35% in size
How it was run: as §3

CC(C)C[C@H](CC(=O)O)C(=O)N[C@@H](Cc1c[nH]c2ccccc12)C(=O)N[C@@H](C)c1ccccc1
Potency [1]: inactive
Potency [2]: inactive
Potency [3]: inactive
Potency [4]: inactive
Potency [5]: 1.66 µM (active)

Cc1ccc([C@@H]2O[C@H](CO)[C@@H](O)[C@H](O)[C@@H]2O)cc1Cc1ccc(-c2ccc(F)cc2)s1
Potency [6]: inactive
Potency [7]: inactive

CC=C(C)C(=O)O[C@H]1C(C)=C[C@]23C(=O)[C@@H](C=C(CO)[C@@H](O)[C@]12O)[C@H]1[C@@H](C[C@H]3C)C1(C)C
Potency [1]: 18.7 µM (active)
Potency [8]: 8.33 µM (active)
Potency [9]: 18.7 µM (active)

CC=CCC=CCCC(=O)[C@H]1O[C@@H]1C(N)=O
Potency [1]: 23.5 µM (active)
Potency [5]: 20.9 µM (active)

COc1ccc2c3c1OC1C[C@@H](O)C=C[C@@]31CCN(C)C2 (stereo partly drawn)
Potency [1]: inactive
Potency [4]: 16.6 µM (active)
Potency [10]: inactive
Potency [5]: 20.9 µM (active)

CC(=O)OC1C(C)OC(Oc2c(-c3ccc(O)cc3)oc3cc(O)cc(O)c3c2=O)C(O)C1OC(C)=O (stereo not drawn)
Potency [2]: 11.8 µM (active)
Potency [9]: 2.96 µM (active)
Potency [4]: inactive
Potency [5]: 20.9 µM (active)

O=C(O)c1ccccc1C(=O)Nc1ccc(-c2ccccc2)cc1
Potency [1]: inactive
Potency [4]: inactive

CO[C@H]1C=CO[C@@]2(C)Oc3c(C)c(O)c4c(O)c(c5c(c4c3C2=O)NC2(CCN(CC(C)C)CC2)N=5)=NC(=O)C(C)=CC=C[C@H](C)[C@H](O)[C@@H](C)[C@@H](O)[C@@H](C)[C@H](OC(C)=O)[C@H]1C
Potency [1]: 11.8 µM (active)
Potency [3]: inactive
Potency [4]: inactive
Potency [10]: inactive

Clc1ccc(-c2nc3sccn3c2C=NOCc2ccc(Cl)c(Cl)c2)cc1
Potency [1]: inactive
Potency [3]: inactive
Potency [9]: 0.372 µM (active)
Potency [7]: inactive
Potency [4]: inactive
Potency [10]: inactive
Potency [5]: inactive
